Source: the supplement of paper PMC12067093, “Discovery and optimisation of a covalent ligand for TRIM25 and its application to targeted protein ubiquitination” (Chemical Science, 2025)
Of roughly 21,000 targets only a part is listed; those with the largest changes were picked by preference.

Compound: Cc1cc(ccc1-c1ccccc1)C(=O)N1CCCN(CC1)C(=O)CCl [compound 10]
Assay: probe-labelled cysteine peptide fold change vs DMSO (competition) (log2 fold change); higher = less target engagement (more negative = stronger competition)
Conditions: THP-1, incubation time: 4 h
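Also: competitive profiling in live THP-1 cells: cysteine peptides tagged with an iodoacetamide desthiobiotin (IA-DTB) probe, intensity after compound treatment relative to DMSO-treated cells.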

Target	probe-labelled cysteine peptide fold change (10 µM)	probe-labelled cysteine peptide fold change (50 µM)
PRR14L_Q5THK1_1483_DTESCTSPCLLGAPR (UniProt Q5THK1)	-0.528	-1.12
RHOC_P08134_16_KLVIVGDGACGK<|>RHOA_P61586_16_KLVIVGDGACGK (UniProt P61586+P08134)	-0.0365	-0.193
RNASEH1_O60930_191_AEIHAACK (UniProt O60930)	-0.0799	-0.155
PRKDC_P78527_1507_QCLPSLDLSCK (UniProt P78527)	0.0976	-1.07
RECQL4_O94761_814_DGQPAHCHLFLQPQGEDLR (UniProt O94761)	-0.0251	-0.0847
RANBP2_P49792_707_AEDIENDALSPEEQEECK (UniProt P49792)	0.0365	0.0945
PRPF6_O94906_837_KCEHDPHVLLAVAK (UniProt O94906)	-0.315	0.18
RGPD3_A6NKT7_537_SWWDAVCTLIHR<|>RGPD8_O14715_537_SWWDAVCTLIHR<|>RGPD1_P0DJD0_528_SWWDAVCTLIHR<|>RGPD2_P0DJD1_536_SWWDAVCTLIHR<|>RANBP2_P49792_536_SWWDAVCTLIHR<|>RGPD4_Q7Z3J3_537_SWWDAVCTLIHR<|>RGPD6_Q99666_537_SWWDAVCTLIHR (UniProt Q7Z3J3+P49792+P0DJD1+Q99666+P0DJD0+O14715+A6NKT7)	-0.451	-0.14
RABGEF1_Q9UJ41_359_DLSIEEQSECAQDFYHNVAER (UniProt Q9UJ41)	-0.389	-0.123
REPIN1_Q9BWE0_433+436_VHSGERPFACEECGR (UniProt Q9BWE0)	-0.108	-0.289
REEP5_Q00765_18_NCMTDLLAK (UniProt Q00765)	-0.872	-1.97
PRMT5_O14744_622_KVWYEWAVTAPVCSAIHNPTGR (UniProt O14744)	-0.0156	0.0576
PSME1_Q06323_101_KKGEDEDKGPPCGPVNCNEK (UniProt Q06323)	-0.428	-1.54
PSMD11_O00231_257_YMLLCK (UniProt O00231)	0.248	0.241
RIF1_Q5UIP0_2450_LSCMANSVIK (UniProt Q5UIP0)	-0.0942	-0.14
RBM4B_Q9BQ04_107_FEEYGPVIECDIVK<|>RBM4_Q9BWF3_107_FEEYGPVIECDIVK (UniProt Q9BWF3+Q9BQ04)	0.566	0.744
PRKCQ_Q04759_193_QCNAAIHK (UniProt Q04759)	-0.474	-0.576
RB1CC1_Q8TDY2_603_VPLLCDFEPLHQHVLALHNLVK (UniProt Q8TDY2)	-0.156	-1.09
RAB10_P61026_124_CDMDDK (UniProt P61026)	-0.104	0.0844
PRPS2_P11908_165_NCIIVSPDAGGAKR (UniProt P11908)	0.121	-0.113
RGPD3_A6NKT7_349_GEAGQNLLEMMACDR<|>RGPD1_P0DJD0_340_GEAGQNLLEMMACDR<|>RGPD2_P0DJD1_348_GEAGQNLLEMMACDR<|>RANBP2_P49792_348_GEAGQNLLEMMACDR<|>RGPD4_Q7Z3J3_349_GEAGQNLLEMMACDR (UniProt Q7Z3J3+P49792+P0DJD1+P0DJD0+A6NKT7)	-0.0339	0.0903
R3HCC1_Q9Y3T6_5_ALLCLDGVFLSSAENDFVHR (UniProt Q9Y3T6+R3HCC1)	0.242	0.0812
PSMD11_O00231_202_TTANAIYCPPK (UniProt O00231)	0.077	0.248
RACGAP1_Q9H0H5_419_VDDIHAICSLLK (UniProt Q9H0H5)	0.00786	0.00467
PUM1_Q14671_980_CIECVQPQSLQFIIDAFK (UniProt Q14671)	0.213	-0.0133
PTPN11_Q06124_318_CNNSKPK (UniProt Q06124)	-0.31	-1.11

Target	probe-labelled cysteine peptide fold change (10 µM)	probe-labelled cysteine peptide fold change (50 µM)
PSMC3_P17980_240_ACAAQTK (UniProt P17980)	-0.0208	-0.0025
RASSF5_Q8WWW0_225_NCLGMK (UniProt Q8WWW0)	-0.275	-0.844
QARS_P47897_665_GPSGCVESLEVTCR (UniProt P47897)	-0.11	0.446
RANBP2_P49792_1243_ICANHYISPDMK (UniProt P49792)	0.0568	0.0875
QRSL1_Q9H0R6_278_LCIGIPK (UniProt Q9H0R6)	0.155	0.0481
PRMT3_O60678_67_LFTSAEETFSHCK (UniProt O60678)	0.049	0.0747
PTPN1_P18031_344_EETQEDKDCPIKEEK (UniProt P18031)	-0.593	-1.57
PTPN12_Q05209_164_ISCEDEQAR (UniProt Q05209)	0.159	0.15
PRR14L_Q5THK1_1503_AQDPSSAGCDQIHGAFAK (UniProt Q5THK1)	-0.388	-1.59
PYCR1_P32322_262_SLLINAVEASCIR (UniProt P32322)	0.0279	0.0718
PSME4_Q14997_637_CCPEESLK (UniProt Q14997)	-0.0784	-0.446
RBBP5_Q15291_100_LVSASTDNIVSQWDVLSGDCDQR (UniProt Q15291)	0.121	0.0651
PTPRC_P08575_610_SCNLDEQQELVERDDEK (UniProt P08575)	-0.427	-1.12
RGS14_O43566_183_ECLLAEAEGR (UniProt O43566)	-0.0353	0.16
PTER_Q96BW5_196_VLQATAHAQAQLGCPVIIHPGR (UniProt Q96BW5)	0.2	0.329
PRMT9_Q6P2P2_290_GESANCEK (UniProt Q6P2P2)	-0.112	-0.0837
QSOX1_O00391_110_AWRPALYLAALDCAEETNSAVCR (UniProt O00391)	-0.147	-0.174
RCCD1_A6NED2_139_LPLLPCAR (UniProt A6NED2)	-1.01	-1.9
PRPF19_Q9UMS4_5+16_SLICSISNEVPEHPCVSPVSNHVYER (UniProt Q9UMS4)	0.0585	0.103
PRKDC_P78527_373_GYGLFAGPCK (UniProt P78527)	-0.037	0.131
RABGAP1L_Q5R372_665_NNFEDLHCK (UniProt Q5R372)	0.206	0.197
RGMB_Q6NW40_226_ITIIFKAHHECTDQK (UniProt Q6NW40)	-0.0752	-1.11
PUS7_Q96PZ0_319_CLMNFK (UniProt Q96PZ0)	-0.0229	-0.239
PRPF8_Q6P2Q9_2116_KFICISDLR (UniProt Q6P2Q9)	0.0139	0.129
RFC3_P40938_32_NLVQCGDFPHLLVYGPSGAGK (UniProt P40938)	-0.122	0.124
PRKCI_P41743_137_LYCANGHTFQAK (UniProt P41743)	-0.00179	0.0748

Target	probe-labelled cysteine peptide fold change (10 µM)	probe-labelled cysteine peptide fold change (50 µM)
RANBP9_Q96S59_707_QPPLALAMGQATQCLGLMAR (UniProt Q96S59)	0.193	0.216
PSMC6_P62333_228_DHQPCIIFMDEIDAIGGR (UniProt P62333)	-0.0612	0.106
PRXL2A_Q9BRX8_88_RPGCFLCR (UniProt Q9BRX8)	-2.04	-2.18
PSMB8_P28062_7_ALLDVCGAPR (UniProt P28062)	-0.068	-0.273
RMND5A_Q9H871_328+336_CWYHSIFACPILR (UniProt Q9H871)	-0.0698	-0.177
PSME4_Q14997_718_QGYTLSCNLLHHLLR (UniProt Q14997)	0.366	0.173
RAB29_O14966_127_CDLSPWAVSR (UniProt O14966)	-0.0495	0.0455
PRKCD_Q05655_127_VLMSVQYFLEDVDCK (UniProt Q05655)	-0.226	-0.31
RNF114_Q9Y508_64_KPVCGVCR (UniProt Q9Y508)	0.0642	-0.0371
RCHY1_Q96PM5_43_LCHDNNEDHQLDR (UniProt Q96PM5)	0.344	2.12
RAD54L2_Q9Y4B4_1143_MAASGSQGPSCESTSNGR (UniProt Q9Y4B4)	-0.204	-0.485
RBM34_P42696_196_TVFVGNLPVTCNK (UniProt P42696)	0.0157	-0.186
RAD54L2_Q9Y4B4_618_AFCVCCK (UniProt Q9Y4B4)	-0.173	-0.639
RHOG_P84095_18_TCLLICYTTNAFPK (UniProt P84095)	-0.108	0.0979
RAI14_Q9P0K7_139_TALHYAAAQGCLQAVQILCEHK (UniProt Q9P0K7)	0.0635	-0.0217
RBM25_P49756_132_LQAFGFCEYKEPESTLR (UniProt P49756)	-0.148	-0.0661
PTPMT1_Q8WUK0_127+132_YQSLGQCVYVHCK (UniProt Q8WUK0)	0.0587	-0.0194
PRKDC_P78527_2093_DPTVHDDVLELEMDELNRHECMAPLTALVK (UniProt P78527)	-0.156	-0.199
RANBP2_P49792_1749_CIACQCPSK (UniProt P49792)	0.0505	0.0953
PSMC1_P62191_58_LPLVTPHTQCR (UniProt P62191)	-0.0192	0.104
QDPR_P09417_161_GAVHQLCQSLAGK (UniProt P09417)	0.0328	0.165
RGPD3_A6NKT7_141_LKEQLLDCEGEDGWNK<|>RGPD8_O14715_141_LKEQLLDCEGEDGWNK<|>RANBP2_P49792_141_LKEQLLDCEGEDGWNK<|>RGPD4_Q7Z3J3_141_LKEQLLDCEGEDGWNK (UniProt Q7Z3J3+P49792+O14715+A6NKT7)	-0.113	-0.334
RANGAP1_P46060_169_ILAAALTECHRK (UniProt P46060)	-0.159	-0.379
PXN_P49023_505_ECFTPFVNGSFFEHDGQPYCEVHYHER (UniProt P49023)	0.192	0.386
